# Screening results as filed in PubChem.
# The list is not random: actives were taken first. Their share in the collection is about 1.8%.
# Tb PFK inh: T. brucei PFK enzyme inhibition; O15648; T. brucei PFK, ADP-Glo luminescence; Potency, µM (doses to about 57.5 µM), inactives show at the top dose activity, negative = inhibition, usual class: inhibitors; hit rate 0.17% among 330,000; AID 485367;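 further: 0% = uninhibited 1x PFK enzyme wells and -100% = no-enzyme wells; nearly all actives have a fitted effect of over 60% in size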
#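 Luminescent ADP detection (ADP-Glo, two-step: ATP depletion then ADP-to-ATP conversion for luciferase) reported PFK activity after 45 min room-temperature reaction of 1.25 nM enzyme with 0.5 mM F6P and 0.1 mM ATP at pH 8.0.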
# Pin1 inh: blocks the human prolyl isomerase Pin1; Q13526; Potency, µM (series often up to 115 µM), inactives show at the highest dose activity, negative = inhibition, usual class: inhibitors; Pin1 FP peptide displacement, HiFluor488, 10 min; AID 504891; hit rate 0.009% among 390,000; active means well fitted inhibition curve with a large enough effect in the polarisation, with a control signal flat, not every such curve was filed as active; inconclusive means small, poorly fitted or top-dose-only effect, or effect the other way, or a change in a side signal; inactive means no such curve, though single readings can be large or run the other way; the % refers to the polarisation; further: on the % scale 0 is the no-effect control and ±100 the full control effect
# Target sequence (Q13526 whole entry, looked up): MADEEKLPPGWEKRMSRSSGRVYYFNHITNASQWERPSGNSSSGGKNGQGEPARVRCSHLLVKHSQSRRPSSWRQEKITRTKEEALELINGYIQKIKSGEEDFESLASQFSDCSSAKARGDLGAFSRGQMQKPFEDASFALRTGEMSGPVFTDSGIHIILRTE
# GLP-1R agonist: activates the human GLP-1 receptor; AID 624172; Potency, µM (series often up to 45.6 µM), inactives show top-dose activation, most hits filed as activators; hit rate 0.007% among 380,000; P43220; HEK293 GLP-1R CRE-luciferase, luminescence, 4-6 h; cells express a hypersensitive GLP-1R form; further: % of control where 0% means no effect
# PGK inhibitor: inhibitors of T. brucei phosphoglycerate kinase. P07378. PGK/GAPDH coupled, Kinase-Glo luminescence, 60 min. Potency, µM (titrated, usually from 57.5 µM), for the others: at the top dose activity change, negative = inhibition, actives largely listed as inhibitors. hit rate 0.043% among 380,000. AID 602233; further: on the % scale 0 is the no-effect control and ±100 the full control effect; nearly all actives have a fitted effect of over 60% in size
# Target sequence (P07378 whole entry, looked up): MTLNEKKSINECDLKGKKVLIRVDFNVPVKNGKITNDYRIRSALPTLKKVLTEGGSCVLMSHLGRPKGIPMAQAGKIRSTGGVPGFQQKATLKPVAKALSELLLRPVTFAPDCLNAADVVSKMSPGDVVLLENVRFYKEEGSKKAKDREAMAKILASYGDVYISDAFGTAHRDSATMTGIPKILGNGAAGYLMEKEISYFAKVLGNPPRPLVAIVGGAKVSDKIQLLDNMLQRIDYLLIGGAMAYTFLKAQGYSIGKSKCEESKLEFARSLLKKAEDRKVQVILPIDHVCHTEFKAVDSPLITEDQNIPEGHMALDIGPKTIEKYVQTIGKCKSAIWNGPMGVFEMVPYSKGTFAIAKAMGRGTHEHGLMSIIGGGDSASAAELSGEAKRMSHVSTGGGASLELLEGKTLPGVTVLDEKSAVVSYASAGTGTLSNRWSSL
#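 Recombinant glycosomal PGK reaction used 1,3-bisphosphoglycerate generated in-well by GAPDH (100nM final) in 100mM TEA pH 7.6, 5mM MgCl2, 0.01% Tween-20. After 60 minutes at room temperature, ATP was read by Kinase-Glo Plus luminescence end-point.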
# GLP1R inv ag: acts as inverse agonist at human GLP-1 receptor; P43220; HEK293 GLP-1R CRE-luciferase, luminescence, 24 h; GLP-1R form is constitutively active; Potency, µM (doses to about 38.3 µM), for inactives: at the top dose activity change, negative = inhibition, hits mostly inhibitors; hit rate 1.6% among 410,000; AID 624417; further: on the % scale 0 is the no-effect control and ±100 the full control effect; nearly all actives have a fitted effect of over 55% in size
#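 Assay principle: reduced luminescence from a cAMP-responsive reporter in HEK293 cells co-expressing a constitutively active GLP-1R. Conditions: 24 hr compound incubation, 37 deg C, 5% CO2.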
# GLP1R cytotox: cytotoxicity counter-screen for GLP-1 receptor inverse agonists; Potency, µM (series often up to 38.3 µM), for the others: at the highest dose activity change, negative = inhibition, actives largely listed as inhibitors; HEK293 cAMP-luciferase reporter cells, luminescence, 24 h; hit rate 0.13% among 410,000;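 further: loss of luciferase light is scored as toxicity; on the % scale 0 is the no-effect control and ±100 the full control effect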
#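 MLSMR compounds, 24 hr on cells at 37 deg C/5% CO2; luminescence after luciferase reagent (12 min RT). Inhibition counted as the undesired cytotoxic outcome.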
# * marks the source's active call; other numbers are inactive results; i = inactive; u = inconclusive; x = not tested or not shown; [ ] = remark or other dose. Unless noted, the call rests on the fitted dose curve; in most records, active means well fitted curve in the direction sought with a large enough effect; inconclusive means small, poorly fitted or top-dose-only effect, or another doubt; inactive means no such curve, though single readings can be large; an effect the other way counts as inactive or inconclusive. Potency means the concentration at half of the fitted maximal effect.
SMILES,Tb PFK inh,Pin1 inh,GLP-1R agonist,PGK inhibitor,GLP1R inv ag,GLP1R cytotox
COc1ccc(-c2[nH]ncc2/C=C(/C#N)C(=O)NC2CCCCC2)cc1,4%,4%,9%,i,u,-25%
Cc1ccc(C(c2sc3nc(C)nn3c2O)N2CCN(c3ccccc3F)CC2)cc1 (stereo not given),-2%,0%,-7%,-1%,8.9µM*,-16%
Cc1ccc(S(=O)(=O)NCc2ccc(C(=O)N3CCN(c4ccccn4)CC3)cc2)cc1,-1%,-8%,-6%,-6%,13µM*,-24%
Cc1cc(N/N=C/c2ccccc2)nc(NCc2ccccc2)n1,-1%,-1%,-6%,6%,u,-32%
Cc1cc(Nc2ccc3c(c2)OCCO3)c2ccccc2n1,2%,-5%,0%,i,u,u
CCOc1nc(Nc2ccc(F)cc2)nc(N2CCN(c3ccc(OC)cc3)CC2)n1,-3%,-3%,-9%,-1%,u,-13%
Cc1cc(C)cc(OCC(=O)NNC(=O)c2ccccn2)c1,18%,-9%,-1%,i,13µM*,u
COc1ccc(N2CCC(CNC(=O)Nc3ccc(C)c(C)c3)C2)cc1 (stereo not given),3%,7%,-1%,2%,6.3µM*,3%
COc1ccc2c(=O)n3nc(Nc4ccc5c(c4)CCC5)sc3nc2c1,x,-4%,x,x,x,x
Cc1cccc(NC(=S)N=Nc2c(O)[nH]c3ccccc23)c1,6%,1%,-1%,-13%,10µM*,10µM*
CC(C)c1c(C(=O)N/N=C/c2cccc3ccccc23)nnn1-c1nonc1N,2%,-1%,-2%,-2%,6.3µM*,-20%
Cc1ccc(NC(=O)N2CCCC(c3nc(-c4ccc(F)cc4)no3)C2)cc1 (stereo not given),-1%,3%,1%,-3%,7.9µM*,u
CC(C)Cn1c(CN2CCN(c3cccc(Cl)c3)CC2)nc2c1c(=O)[nH]c(=O)n2C,x,-1%,2%,-3%,u,-23%
CCOc1cccc(C2c3[nH]c4ccccc4c3CCN2C(=O)CSCc2ccc(F)cc2)c1 (stereo not given),x,2%,x,i,u,-7%
Cc1c(C(=O)N2CCOCC2)[nH]c2c1C(=O)CC(c1ccccc1Cl)C2 (stereo not given),6%,-1%,0%,-3%,u,5.6µM*
CSc1ccc(/C=N/N(C)S(=O)(=O)c2ccc(C)cc2)cc1,0%,-4%,11%,-7%,u,-4%
CC(=O)Nc1ccc(S(=O)(=O)Nc2ccc(C)c(C)c2)cc1,x,-2%,x,x,x,x
Cc1ccc(NC(=O)C2(c3ccc([N+](=O)[O-])cc3)CCCC2)cc1,0%,0%,-2%,-6%,10µM*,-25%
Cc1ccc(NS(=O)(=O)c2cc3c(cc2Cl)CCC(=O)N3)cc1Cl,x,1%,x,x,x,x
Cc1ccc(C(C#N)c2ccc(C(=O)c3ccc(F)cc3)cc2)cc1 (stereo not given),3%,1%,-3%,-4%,11µM*,13%
Cc1cc(C)c(CN2CCN(C(=O)Cn3cnc4c(OCc5ccccc5)ncnc43)CC2)c(C)c1,4%,12%,0%,i,6.3µM*,-11%
CC(C)(C)C1CCc2c(sc(NC(=O)c3cccs3)c2C(=O)N2CCCCC2)C1 (stereo not given),-2%,0%,-15%,0%,3.5µM*,0%
COc1ccc(C2=Nn3c(nnc3C3CCCCC3)SC2)cc1OC,5%,u,3.2µM*,-1%,105%,2%
O=C(OCc1ccccc1)N1CCC2CC1c1cc(NCCc3ccccc3)ccc12 (stereo not given),x,4%,-4%,1%,11µM*,22%
Cc1cc(NC(=O)CCN2CCC(C)CC2)ccc1Br,-3%,4%,12%,4%,10µM*,19%
SMILES,Tb PFK inh,Pin1 inh,GLP-1R agonist,PGK inhibitor,GLP1R inv ag,GLP1R cytotox
COc1cccc(OCC(=O)NCCS(=O)(=O)N2CCN(c3ccccc3F)CC2)c1,x,5%,x,-2%,-17%,-1%
Cc1cccc(-n2nnnc2SCC(=O)Nc2ccc(N3CCN(C)CC3)cc2)c1,4%,0%,3%,-4%,u,-18%
CCC(C)(C)c1ccc(Oc2ccc(N)cc2)cc1,0%,5%,7%,i,2.8µM*,-1%
O=C(c1cc(COc2ccc(F)cc2Cl)on1)N1CCN(C2CCCCC2)C(=O)C1,2%,-5%,11%,0%,10µM*,-11%
CC1CCN(S(=O)(=O)c2ccc(C(=O)NCc3ccc4c(c3)OCO4)cc2)CC1,0%,-5%,2%,-6%,0%,6%
Cc1ccccc1NC1=C/C(=N\S(=O)(=O)c2ccc(C(=O)O)cc2)c2ccccc2C1=O,-3%,u,-2%,-6%,8.9µM*,u
CN(C)CCCNC(=O)c1cc2sc3ccccc3c2s1,0%,4%,6%,0%,4µM*,u
COc1ccc(C2(CNC(=O)C(=O)Nc3cccc(C(F)(F)F)c3)CCCC2)cc1OC,x,4%,x,4%,u,17%
C=C(Br)Cn1c(CCC)nc2ccccc21,1%,-3%,5%,0%,3.5µM*,6%
C/C(=N\NC(=S)NCc1ccccc1)c1cccs1,-1%,-1%,19%,-1%,u,3.5µM*
CN(C)CCCN(Cc1ccccc1)C(=S)Nc1ccc(SC(F)F)cc1,-1%,3%,15%,-8%,11µM*,-25%
COc1c(C(O)CC(C)C)ccc2c1C(=O)OCc1cc(C)cc(O)c1O2 (stereo not given),-12%,0%,-5%,-6%,11µM*,-1%
S=C(N/N=C/c1ccc(Cl)c(Cl)c1)Nc1ccccc1Cl,-3%,14%,-14%,i,1%[0.307 µM],-5%[0.307 µM]
CCOc1ccc(/C=C/C(=O)Nc2ccc3nc(N(CC)CC)cc(C)c3c2)cc1OC,x,29%,x,i,u,-25%
C/C=C/c1ccc(O)c(OC)c1,3%,0%,9%,-3%,12%,6%
COc1cccc(-c2cc(C(F)(F)F)nc(NCCc3ccc(OC)c(OC)c3)n2)c1,x,11%,0%,-6%,0%,6%
COc1ccc(CC2(CO)CCN(Cc3cc4ccccc4o3)CC2)cc1,1%,4%,25%,i,10µM*,-3%
